We go through 39 sequences from the OligoGym collection.
Further: reference of the scale not given here.

The target of the first assay is CLDN23. The assay is described as follows: pooled miR-30 sensor sort-seq; sequence = guide strand. The following applies: shRNA.
In turn, TGGATGGTGCTGACGCTGCTGC showed a sensor-assay potency score (higher = more potent) of -1.17.

For TGTAGCTGACCTGCACCGTGAC, the sensor-assay potency score (higher = more potent) is -0.702.

Take TGGCCGTCGCTGTAGTACTTGA: the sensor-assay potency score (higher = more potent) was -1.77.

AAGTTGGGCTCGTCCTGCCAGC showed a sensor-assay potency score (higher = more potent) of -1.5.

For the sequence TCGCTGTAGTACTTGATGGCGG, the sensor-assay potency score (higher = more potent) was -1.12.

Turning to TTGGATGGTGCTGACGCTGCTG, the sensor-assay potency score (higher = more potent) was -0.0148.

In turn, TAGTACTTGATGGCGGGCGCCA displayed a sensor-assay potency score (higher = more potent) of -1.32.

The sequence TACAACTCCACGTCCACTGGCT displayed a sensor-assay potency score (higher = more potent) of 0.00465.

For TTGGGCTCGTCCTGCCAGCAGC, the sensor-assay potency score (higher = more potent) was -1.78.

TTGGTGTAGGCCTTGGGCCGCG: the sensor-assay potency score (higher = more potent) is -1.14.

For TTGAGCAGGAGCCCGCAGGGCG, the sensor-assay potency score (higher = more potent) was -1.37.

Take ATGGTGCTGACGCTGCTGCGGC: the sensor-assay potency score (higher = more potent) is -1.77.

Another assay has as its target CLDN6. The description is as above. Particulars: shRNA.
Sequence ACAAAGACAATCCCAGAGGTGA registered a sensor-assay potency score (higher = more potent) of -0.71.

Regarding ATTAGCGTCAGGACCCCTGAGA, the sensor-assay potency score (higher = more potent) was -0.855.

In the case of TTTGTTAACAGATCATTTGTTT, the sensor-assay potency score (higher = more potent) worked out at 0.0812.

Sequence ATGACAAAGACAATCCCAGAGG showed a sensor-assay potency score (higher = more potent) of -1.76.

TTTGATAAAAATGTGAGTGTAA: the sensor-assay potency score (higher = more potent) stood at 0.357.

As to TAGAAGTCCCGGATGATGGCAT, the sensor-assay potency score (higher = more potent) amounted to 0.0775.

As for TTGGGCCTCAGCCACCAGGGGG, the sensor-assay potency score (higher = more potent) was -1.51.

TCCACACAGGTGGTACACTTGG came in with a sensor-assay potency score (higher = more potent) of -1.58.

As for TTCTCCTCCACACAGGTGGTAC, the sensor-assay potency score (higher = more potent) was -1.81.

AATCCCAGAGGTGAGCACCAGG showed a sensor-assay potency score (higher = more potent) of -1.46.

In turn, TAGCGGGCCATGTAATGGCTGG came in with a sensor-assay potency score (higher = more potent) of -1.06.

As for TAGACCAGCAAGCCGAACAGGG, the sensor-assay potency score (higher = more potent) was -0.8.

The target of a further assay is CLDN9. The assay is described as above. Particulars: shRNA.
TTGTAGAAGTCCTGGATGATGG: the sensor-assay potency score (higher = more potent) is -1.14.

Turning to ATGAGCACCAGGATGCCGGCGA, the sensor-assay potency score (higher = more potent) was -0.538.

With TTGTCCAGTCCAGATGCACCCG, the sensor-assay potency score (higher = more potent) was -0.545.

The sequence TTTGGAGCCAACGAGCTGCTGC came in with a sensor-assay potency score (higher = more potent) of -0.374.

TCGTCCTCCACACACGTGGTAC yielded a sensor-assay potency score (higher = more potent) of -1.58.

As to TAGAAGTCCTGGATGATGGCGT, the sensor-assay potency score (higher = more potent) was 0.302.

Regarding TTCGTCCTCCACACACGTGGTA, the sensor-assay potency score (higher = more potent) was -0.498.

As to TCCACACACGTGGTACACTGGG, the sensor-assay potency score (higher = more potent) was -1.23.

Sequence TAGCCCAGCCGAGGTCCGCGGG yielded a sensor-assay potency score (higher = more potent) of -1.28.

As for ATGATGGCGTGCGCCGTCCAGC, the sensor-assay potency score (higher = more potent) is -1.9.

Consider TTGCACTGCATCTGGCCCGTGC, for which the sensor-assay potency score (higher = more potent) was -0.338.

In another assay the target is CLEC9A. Described as above. Particulars: shRNA.
Sequence TTGGAAGACAGACATTTCTGGT registered a sensor-assay potency score (higher = more potent) of -0.439.

With TAGCTGACTGGGATCTCTCTGC, the sensor-assay potency score (higher = more potent) is -0.395.

The sequence TTAAACAATTCTCTTGACTGGT displayed a sensor-assay potency score (higher = more potent) of -0.125.

On to TTTTCTTGCTGCTGCATCGCAA, for which the sensor-assay potency score (higher = more potent) was -0.454.
